Assay outcomes as filed in PubChem BioAssay.
USP30 block: inhibitors of human USP30 deubiquitinase | actives 5.3% (n = 47,000) | purified USP30, Ub-rhodamine cleavage fluorescence | AID 1645860 | Q70CQ3 | inhibition, % at 25 µM
USP17 inh: blocks human USP17 ubiquitin-rhodamine cleavage; inhibition, % at 50 µM; purified USP17, Ub-rhodamine cleavage fluorescence, 3 h; AID 1645855; actives 6.5% (n = 47,000)
USP10 block: blocks human USP10 ubiquitin-rhodamine cleavage; Q14694; purified USP10, Ub-rhodamine fluorescence, 60 min; inhibition, % at 20 µM; actives 1.1% (n = 47,000); AID 1645856
USP8 block: human USP8 deubiquitinase inhibition; inhibition, % at 20 µM; purified USP8, Ub-rhodamine cleavage fluorescence, 30 min; P40818; AID 1645853; actives 4.2% (n = 47,000)
USP28 block: human USP28 deubiquitinase inhibition; Q96RU2; purified USP28, Ub-rhodamine cleavage fluorescence, 30 min; inhibition, % at 25 µM; actives 3% (n = 47,000)
A number is an active result. Hits are enriched below; roughly 14% of the tested compounds scored in any of these assays. No stated cut-off is given here; in the data, active means inhibition above about 30%; inactive means the rest.

`Cc1nc(C(N)=O)c2[nH]c(=O)n(Cc3ccccc3)c2n1` gave USP30 block inactive, USP17 inh inactive, USP10 block inactive, USP8 block inactive and USP28 block inactive.
Screening CC1(C)OC(=O)[C@]2(C)C[C@@H](C(=O)Nc3cccc4cccnc34)[C@@]1(C)N2 returned USP30 block inactive, USP17 inh inactive, USP10 block inactive, USP8 block inactive and USP28 block inactive.
For COCCn1cc(NC(=O)N2CCN(c3ccccc3F)CC2)c2ccccc21 the results were USP30 block inactive, USP17 inh inactive, USP10 block inactive, USP8 block 54 and USP28 block inactive.
For C=C1CCC[C@]2(C)C[C@H]3OC(=O)C(CN4CCCCC4C)[C@H]3CC12 (some centres not stated) the results were USP30 block 43, USP17 inh inactive, USP10 block inactive, USP8 block inactive and USP28 block inactive.
Cc1ccc(Cn2c(C(=O)O)c(CNC3CCCC3)c3ccccc32)cc1 was read as USP30 block inactive, USP17 inh inactive, USP10 block inactive, USP8 block inactive and USP28 block inactive.
`COc1cccc(-n2c(=O)[nH]c3c(C(N)=O)nc(-c4ccc(OCc5ccccc5)cc4)nc32)c1` gave USP30 block inactive, USP17 inh inactive, USP10 block inactive, USP8 block inactive and USP28 block inactive.
`Cc1cc2nc(C)c(C/C=C/c3ccccc3)c(=O)n2[nH]1` gave USP30 block 35, USP17 inh inactive, USP10 block inactive, USP8 block inactive and USP28 block inactive.
For COc1cc2c(cc1OC)-c1c(c(C(=O)NC3CC3)nn1-c1ccccc1F)C2 the results were USP30 block inactive, USP17 inh inactive, USP10 block inactive, USP8 block inactive and USP28 block inactive.
Screening CCOc1ccc(NS(=O)(=O)c2c[nH]c3ccc([N+](=O)[O-])cc23)cc1 returned USP30 block 63.3, USP17 inh 52.9, USP10 block inactive, USP8 block inactive and USP28 block inactive.
Screening Cc1ccccc1NC(=O)CC1C(=O)N(C2CCCC2)c2nc3ccccc3n21 (configuration not stated) returned USP30 block 30, USP17 inh inactive, USP10 block inactive, USP8 block inactive and USP28 block inactive.
For COc1ccc(C(=O)CCC(=O)NC(Cc2ccccc2)c2ccccc2)cc1 (configuration not stated) the results were USP30 block inactive, USP17 inh inactive, USP10 block inactive, USP8 block inactive and USP28 block inactive.
For O=C(Nc1ccc2c(N3CCOCC3)ncnc2c1)c1cc(F)ccc1F the results were USP30 block inactive, USP17 inh inactive, USP10 block inactive, USP8 block inactive and USP28 block inactive.
`O=C(NCC1OCCc2ccccc21)c1ccccc1Br` (configuration not stated) gave USP30 block inactive, USP17 inh inactive, USP10 block inactive, USP8 block inactive and USP28 block inactive.
For CS(=O)(=O)c1cccc(N2CCN(Cc3ccc(F)cc3F)C2=O)c1 the results were USP30 block inactive, USP17 inh inactive, USP10 block inactive, USP8 block inactive and USP28 block 33.1.
`CCN1C[C@@]23CN(C(=O)Nc4ccc(F)cc4)C[C@@H](C[C@@H]2S1(=O)=O)O3` gave USP30 block inactive, USP17 inh inactive, USP10 block inactive, USP8 block inactive and USP28 block inactive.
For Cc1cc(C)c2cc3c(nc2c1)OC(=O)N(Cc1ccco1)C3 the results were USP30 block inactive, USP17 inh 56, USP10 block inactive, USP8 block inactive and USP28 block 40.
Screening Cc1ccc(-c2nc3nc(C)cc(N4CCCCC4C)n3n2)cc1 (configuration not stated) returned USP30 block inactive, USP17 inh inactive, USP10 block inactive, USP8 block inactive and USP28 block inactive.
CC1(C)OC(=O)[C@@]2(C)N[C@]1(C)C[C@@H]2C(=O)Nc1cccc2cccnc12 was read as USP30 block inactive, USP17 inh inactive, USP10 block inactive, USP8 block 41 and USP28 block inactive.
COc1cc2ncc(S(=O)(=O)c3ccc(C)cc3)c(Nc3ccc(F)cc3)c2cc1OC was read as USP30 block inactive, USP17 inh inactive, USP10 block inactive, USP8 block inactive and USP28 block 46.7.
